# From PubChem
# Shn3 inh set2: inhibitors of Schnurri-3 3'UTR reporter in osteoblasts. Clone20 osteoblast Shn3 3'UTR firefly luciferase, 24 h. inhibition, % at 12.5 µM. 0.52% of 360,000 active. AID 588674;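 active means mean inhibition of at least 75% with every replicate also reaching 75%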;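 further: 0% = median of neutral control wells and 100% = pilot-screen positive control compound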
# KKLEB tox: CF airway cell cytotoxicity counter-screen | activity change (cytotoxicity), % at 5 µM | AID 602141 | 0.36% of 360,000 active | KKLEB CF airway cells viability, ATPlite luminescence, overnight; active compounds read low; cells stimulated with P. aeruginosa culture filtrate;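 active means corrected activity change at or below -50% at 5 µM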
# PAX8 inh HTS: inhibitors of PAX8 transcriptional activity in RMG-I cells; RMG-I TPO-luciferase reporter, SteadyGlo, 24 h; inhibition, % at 12.6 µM; 1.2% of 360,000 active; AID 652154;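 active means mean replicate inhibition at least 60% with every replicate also reaching 60%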;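 further: luciferase light reporting Pax8 driven TPO promoter activity; plate controls were median of neutral control wells for no effect and mitoxantrone controls for full effect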
# EWS-Fli block: EWS/Fli transcriptional activity inhibition; A673 NR0B1-luciferase reporter, viability-normalised; inhibition, % at 12.6 µM; 0.67% of 350,000 active;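 active means mean inhibition of at least 50% after viability correction, with every replicate also passing that limit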;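 further: firefly luciferase signal divided by Alamar Blue viability fluorescence both relative to DMSO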
# LGR2 antag: inhibitors of bursicon-induced Drosophila LGR2 receptor cAMP signaling. HEK293 LGR2, CRE-luciferase, bursicon-stimulated, 4 h. inhibition, % at 9.99 µM. 0.35% of 380,000 active. AID 720647;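 active means drop in luminescence signal, shown as inhibition above about 50% in the replicate tests, limit read from the data, passing the limit was not always enough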;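 further: agonist challenge used bursicon conditioned medium at about half maximal strength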
# CF NFkB inh: inhibitors of cystic fibrosis induced NF-kB. 0.86% of 360,000 active. inhibition, % at 5 µM. KKLEB NF-kB-GFP reporter, PAF-induced, GFP fluorescence overnight;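 active means at least 50% inhibition at 5 µM, scaled per plate between neutral and stimulator controls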;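 further: PAF is a Pseudomonas aeruginosa culture filtrate used as stimulus; plate controls were PAF-stimulated DMSO wells for no effect and unstimulated DMSO wells for full effect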
# CF NFkB inh conf: CF NF-kB inhibition confirmation, single concentration. shares compounds with CF NFkB inh. KKLEB CF airway cells, PAF-induced NF-kB-GFP fluorescence, overnight. inhibition, % at 5 µM. 64% of 1,300 active. AID 602472; in the data active means inhibition above about 40%;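 further: stimulus PAF is a Pseudomonas aeruginosa filtrate and not platelet activating factor; plate controls were DMSO wells with stimulus for no effect and unstimulated DMSO wells for full effect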
# Numbers without * were called inactive; nt = not tested or not shown. Sampled rows, rich in hits. Any-hit rate of the full collection: about 2%.
SMILES,Shn3 inh set2,KKLEB tox,PAX8 inh HTS,EWS-Fli block,LGR2 antag,CF NFkB inh,others
C[C@@H]1CN([C@@H](C)CO)C(=O)c2cc(NS(C)(=O)=O)ccc2O[C@@H](C)CCCCO[C@@H]1CN(C)C(=O)c1ccncc1,nt,nt,nt,-7,-12,nt,
Cc1c(C(=O)c2ccc(Cl)c(Cl)c2)cnc2cc3c(cc12)OCO3,9,-4,-9,nt,nt,-11,
CCOC(=O)N1c2ccccc2Sc2ccccc21,13,0,13,7,5,16,
CO[C@@H]1CN(C)C(=O)c2ccc(NS(=O)(=O)c3cn(C)cn3)cc2OC[C@H](C)N(Cc2cccc(F)c2)C[C@@H]1C,nt,nt,nt,0,-5,nt,
N=c1c2c(n(Cc3ccc(Cl)cc3)c3c1CCC3)CCC2,79,-14,nt,29,5,30,
Cc1ccc(-c2c(C#N)c(N)n3c(nc4ccccc43)c2C#N)cc1,38,-37,nt,nt,nt,55*,CF NFkB inh conf=50*
O=C1c2ccccc2OC2(C=Cc3ccccc3O2)N1Cc1ccccc1 (centres undefined),13,-7,nt,nt,13,21,
CO[C@@H](CN(C)C(=O)C1CCOCC1)[C@@H](C)CN(C(=O)Nc1ccc(F)cc1)[C@@H](C)CO,nt,nt,nt,-9,2,nt,
CN1CCN(c2ncnc3scc(-c4ccccc4Cl)c23)CC1,17,-26,-7,-21,10,71*,CF NFkB inh conf=74*
O=C(c1[nH]c(C(F)(F)F)nc1-c1ccccc1)N1CCN(c2c(Cl)cncc2Cl)CC1,-2,-8,-53,2,0,64*,CF NFkB inh conf=57*
COc1ccc(/C=N/Nc2ncc(-c3ccccc3)cn2)c(OC)c1,-7,4,nt,nt,nt,6,
C[C@@H]1CN([C@H](C)CO)C(=O)c2cc(NC(=O)Nc3ccccc3)ccc2O[C@@H](C)CCCCO[C@@H]1CN(C)S(=O)(=O)c1cccs1,nt,nt,10,-10,-1,nt,
COC(=O)c1cc(=O)n(Cc2cccs2)c(=Nc2ccc(F)cc2)s1,5,-28,16,12,56*,55*,CF NFkB inh conf=-41
COc1ccc(CNc2nn3c(-c4cccc(C(=O)N(C)C)c4)cnc3s2)cc1,-12,2,7,0,-3,84*,CF NFkB inh conf=91*
CCSc1nsc(NC(=O)Nc2cccc(OC)c2)n1,-17,-7,-12,-60,14,70*,CF NFkB inh conf=53*
COc1cccc(CNC(=O)CN2CCC(c3nc4ccc(C)cc4[nH]3)CC2)c1,3,-13,17,0,-10,56*,CF NFkB inh conf=10
C[C@H]1CCCCO[C@@H](CN(C)C(=O)Nc2ccccc2)[C@@H](C)CN([C@@H](C)CO)C(=O)c2cc(NS(C)(=O)=O)ccc2O1,nt,nt,5,-1,-10,nt,
CC(C)C[C@H]1CNC(=S)N1C[C@H]1CCCN1C[C@H](Cc1ccc(O)cc1)N1C[C@H](CC(C)C)N(CCc2ccccc2)C1=S,6,-16,48,14,15,56*,CF NFkB inh conf=22
CCOC(=O)c1ccc(NC(=O)c2c(N)n(Cc3ccccc3)c(=O)[nH]c2=O)cc1,27,-48,-20,-2,-4,58*,CF NFkB inh conf=33
C[C@@H]1CN([C@@H](C)CO)C(=O)c2cc(NC(=O)C3CC3)ccc2O[C@@H]1CN(C)C(=O)Nc1ccc(C(F)(F)F)cc1,nt,nt,nt,-9,-1,nt,
COc1ccc2c3c([nH]c2c1)[C@H](CO)NCC31CN(C(=O)Nc2c(C)noc2C)C1,nt,nt,nt,11,-53,nt,
CC(=O)Oc1ccccc1C(=O)C=Cc1cccc([N+](=O)[O-])c1,56,-41,15,43,101*,80*,CF NFkB inh conf=-60
COc1cc(-c2cnc3c(NC=O)cc(-c4ccsc4)cn23)cc(OC)c1OC,8,-22,nt,56*,-21,24,
CN1C2C=CC(=O)C1C1C(=O)N(c3ccccc3)C(=O)C12 (centres undefined),-9,-6,2,12,12,62*,CF NFkB inh conf=35
Cc1ccccc1N(Cc1cc(=O)[nH]c2ccccc12)C(=O)C(C)C,7,3,-2,14,7,-7,
SMILES,Shn3 inh set2,KKLEB tox,PAX8 inh HTS,EWS-Fli block,LGR2 antag,CF NFkB inh,others
CC(C)NC(=O)Nc1ccc2c(c1)C(=O)N([C@H](C)CO)C[C@H](C)[C@H](CN(C)Cc1ccc(Cl)c(Cl)c1)OCCCC[C@@H](C)O2,nt,nt,-20,0,6,nt,
CCC(=O)N(C)C[C@@H]1Oc2cc(-c3ccncc3)ccc2S(=O)(=O)N([C@H](C)CO)C[C@@H]1C,nt,nt,nt,3,8,nt,
O=C(C1=C[C@@H](c2coc3ccccc3c2=O)C[C@@H](OCCCCO)O1)N1CCCCCCC1,nt,nt,-10,9,nt,nt,
O=C(NCC[C@H]1CC[C@H](NS(=O)(=O)c2cccc(F)c2)[C@H](CO)O1)C1CC1,nt,nt,8,0,20,nt,
CCCN1C[C@@H](C)[C@@H](OC)CN(C)C(=O)c2ccc(NC(=O)CC)cc2OC[C@H]1C,nt,nt,nt,12,-9,nt,
Cc1cccc(C(=O)N2[C@@H](C(C)C)COc3cc(Br)ccc3S2(=O)=O)c1,-18,8,24,-6,14,61*,CF NFkB inh conf=59*
CCCNC(=O)N1C[C@@H](O)COC[C@H]2O[C@@H](CC(=O)N3CCOCC3)CC[C@@H]21,nt,nt,2,-3,7,nt,
COc1ccccc1Cn1c(=O)c2ccccc2n2c(Sc3ncnc4sccc34)nnc12,58,-31,19,nt,nt,72*,CF NFkB inh conf=48*
Cc1cc(N2CCOCC2)c2c(N)c(Br)cc(C)c2n1,10,-6,nt,nt,nt,66*,CF NFkB inh conf=97*
CCOC(=O)c1cccc(NS(=O)(=O)c2ccc(NC(C)=O)cc2)c1,54,0,5,nt,nt,52*,CF NFkB inh conf=44*
C[C@@H]1CN([C@H](C)CO)C(=O)c2cc(NC(=O)NC3CCCCC3)ccc2O[C@@H](C)CCCCO[C@@H]1CN(C)Cc1ccc(C(=O)O)cc1,nt,nt,-2,-2,-13,nt,
Cc1cccc(NC(=O)c2nc[nH]c2C(=O)NCCCNC(=O)c2[nH]cnc2C(=O)Nc2cccc(C)c2)c1,9,-25,-3,11,0,64*,CF NFkB inh conf=79*
C[C@H](CO)N1C[C@H](C)[C@@H](CN(C)Cc2ccc(C(F)(F)F)cc2)OCCCC[C@H](C)Oc2ccc(NC(=O)c3ccccc3)cc2C1=O,nt,nt,67*,35,10,nt,
O=C(Nc1cccc(S(=O)(=O)N2CCCCC2)c1)Nc1ccc(Cl)cc1Cl,15,-46,37,9,39,58*,CF NFkB inh conf=67*
C=CCOc1c(OC)cc(/C=N/Nc2cccc(C(=O)O)c2)c(Br)c1Br,-30,-36,-85,-29,nt,62*,CF NFkB inh conf=67*
COc1ccc(-c2cc(-c3ccc(O)cc3)nc(N)c2C#N)cc1,17,-7,-6,15,nt,-10,
CC=Cc1ccc2n(c1=O)C[C@@H]1[C@@H](CO)[C@H](C(=O)Nc3nccs3)N(Cc3ccccc3F)[C@H]21 (mixture of isomers),nt,nt,4,-3,-10,nt,
Cc1cccc(NC(=S)NNc2ncc(C(F)(F)F)cc2Cl)c1,-7,-5,-8,nt,-7,-1,
N#C/C(=C/c1ccc(CNC(=O)C(=O)Nc2cc(Cl)cc(Cl)c2)o1)C(=O)NCc1cccnc1,30,-46,-10,-1,-12,54*,CF NFkB inh conf=45*
O=C(C[C@H]1CC[C@H]2[C@@H](COC[C@@H](O)CN2Cc2cccc(Cl)c2)O1)NCc1cccc(F)c1,nt,nt,5,11,20,nt,
